# Test results taken from PubChem BioAssay (NCATS).
# Values joined by “and” are separate entries in the source; they are usually repeats but may differ in a detail not shown here. Identical values can stand only once. Inconclusive results are not listed. A call without a number means that no potency is given here. The source holds several records for some structures; these can differ, active in one and inactive in another. Active and inactive are the calls of the source. Unless noted, calls follow the shape of the full dose curve.
# How the values were obtained:
# [1] = biological target: Peroxisome proliferator-activated receptor gamma (Homo sapiens) (UniProt P37231); test: qHTS assay for small molecule antagonists of peroxisome proliferator-activated receptor gamma signaling (AID 588537; active = well fitted inhibition curve with a large enough effect in the signal ratio, with a control signal flat, not every such curve was filed as active; the % refers to the signal ratio; also: potency is read from the fitted curve at half-maximal effect)
# Summary of the method: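 We seeded GeneBLAzer HEK293 reporter cells at 3000 per well, allowed 6-6.5 h attachment at 37 C, then co-treated with test compound titrations and 50 nM rosiglitazone overnight (16 h). Inhibition was quantified from 460/530 nm emission ratios.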
# [2] = biological target: Vitamin D3 receptor (Homo sapiens) (UniProt P11473); test: qHTS assay for small molecule antagonists of vitamin D receptor signaling (AID 588541);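 also: receptor activated by calcitriol during compound treatment; series mostly up to about 77 µM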
# Summary of the method: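 VDR-UAS-bla HEK293T cells (2000/well, 2% charcoal-stripped FBS) were treated with titrated compounds plus 1-alpha,25-dihydroxyvitamin D3 (50 nM or 3 nM final) for 16 h at 37 C. CCF4 beta-lactamase fluorescence was read; Hill fits gave IC50.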
# [3] = biological target: Vitamin D3 receptor (Homo sapiens) (UniProt P11473); test: qHTS assay for small molecule agonists of vitamin D receptor signaling (AID 588543)
# Summary of the method: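 β-lactamase reporter, VDR-UAS-bla HEK293T, agonist mode. Cells plated 5 h at 37 °C, compound titration 16 h at 37 °C, CCF4 dye 2 h RT, ratio 460/530 nm. Hill fit → EC50, efficacy vs 50 nM 1α,25-(OH)2D3.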
# [4] = qHTS assay for small molecule agonists of retinoid X receptor alpha signaling (AID 588544); conditions: HEK293T RXRa-UAS-bla, beta-lactamase reporter, 18 h; 530 nm emission; also: potency is read from the fitted curve at half-maximal effect
# [5] = biological target: Retinoic acid receptor RXR-alpha (Homo sapiens) (UniProt P19793); test: as above
# [6] = biological target: Thyroid hormone receptor beta (Homo sapiens) (UniProt P10828); test: qHTS assay for small molecule agonists of thyroid hormone receptor beta signaling (AID 588545)
# Summary of the method: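 TR-UAS-bla-GripTite HEK 293 cells in medium with 2% charcoal/dextran FBS, 0.1 mM NEAA and 1 mM sodium pyruvate were treated with titrated compounds for 18 hrs at 37 C. Beta-lactamase reporter was read with CCF4 dye (ex 405, em 460/530 nm); EC50 from Hill fits.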
# [7] = qHTS assay for small molecule antagonists of retinoid X receptor alpha signaling (AID 588546; active = well fitted inhibition curve with a large enough effect in the signal ratio, with a control signal flat, not every such curve was filed as active; the % refers to the signal ratio;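 also: cells stimulated with 9-cis-retinoic acid as agonist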); conditions: HEK293T RXRa-UAS-bla, beta-lactamase ratio, antagonist mode; measured here: W530 green channel, cytotoxicity proxy
# Summary of the method: (§1)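 Beta-lactamase reporter inhibition, read as CCF4 fluorescence ratio (ex 405, em 460/530 nm) after 2 h at RT. HEK293T UAS-bla cells, 2500/well, were stimulated with 9-cis-RA at 500 or 100 nM final alongside test compound for 18 h at 37 C.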
# [8] = biological target: Retinoic acid receptor RXR-alpha (Homo sapiens) (UniProt P19793); test: as above; conditions: HEK293T RXRa-UAS-bla, beta-lactamase ratio, antagonist mode
# Summary of the method: as §1
# [9] = biological target: Thyroid hormone receptor beta (Homo sapiens) (UniProt P10828); test: qHTS assay for small molecule antagonists of thyroid hormone receptor beta signaling (AID 588547; active = well fitted inhibition curve with a large enough effect in the signal ratio, with a control signal flat, not every such curve was filed as active; the % refers to the signal ratio;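 also: cells stimulated with 0.4 nM T3 agonist during compound exposure; series mostly up to about 77 µM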); conditions: TR-UAS-bla HEK293, beta-lactamase ratio, antagonist mode, 18 h
# Summary of the method: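 TR-UAS-bla GripTite HEK293 cells in 2% charcoal/dextran FBS medium were preincubated 4 h at 37 C, given compound (0.59 nM to 92 uM) plus 0.4 nM T3 (final) for 18 h, then CCF4 for 2 h at RT; Hill fit gave IC50.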
# [10] = biological target: Voltage-gated inwardly rectifying potassium channel KCNH2 (Homo sapiens) (UniProt Q12809); test: qHTS Assay for Small Molecule Inhibitors of the Human hERG Channel Activity (AID 588834; active = well fitted inhibition curve with a large enough effect;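 also: lower thallium flux fluorescence means stronger hERG block; nearly all actives have a fitted effect of over 50% in size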; also: potency is read from the fitted curve at half-maximal effect)
# Summary of the method: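 Concentration-response qHTS measuring drop in thallium-sensitive dye signal. U2OS cells carrying BacMam hERG; compound exposure ~10 min, then stimulation buffer and 2 min read at 1 sec intervals.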
# Peroxisome proliferator-activated receptor gamma (Homo sapiens), sequence (P37231 whole entry, looked up): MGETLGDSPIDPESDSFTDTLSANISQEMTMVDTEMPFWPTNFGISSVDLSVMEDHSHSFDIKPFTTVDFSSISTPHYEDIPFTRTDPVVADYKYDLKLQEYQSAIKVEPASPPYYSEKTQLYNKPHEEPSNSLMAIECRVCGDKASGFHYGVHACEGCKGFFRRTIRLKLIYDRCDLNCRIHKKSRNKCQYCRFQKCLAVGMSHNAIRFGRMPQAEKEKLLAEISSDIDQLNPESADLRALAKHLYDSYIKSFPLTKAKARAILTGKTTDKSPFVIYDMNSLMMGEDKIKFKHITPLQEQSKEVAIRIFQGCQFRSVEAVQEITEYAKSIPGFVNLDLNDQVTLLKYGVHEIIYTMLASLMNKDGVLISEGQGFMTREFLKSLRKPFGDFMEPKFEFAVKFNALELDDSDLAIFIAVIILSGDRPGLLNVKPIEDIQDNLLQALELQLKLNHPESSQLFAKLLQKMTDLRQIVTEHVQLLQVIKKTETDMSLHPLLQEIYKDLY
# Thyroid hormone receptor beta (Homo sapiens), sequence (P10828 whole entry, looked up): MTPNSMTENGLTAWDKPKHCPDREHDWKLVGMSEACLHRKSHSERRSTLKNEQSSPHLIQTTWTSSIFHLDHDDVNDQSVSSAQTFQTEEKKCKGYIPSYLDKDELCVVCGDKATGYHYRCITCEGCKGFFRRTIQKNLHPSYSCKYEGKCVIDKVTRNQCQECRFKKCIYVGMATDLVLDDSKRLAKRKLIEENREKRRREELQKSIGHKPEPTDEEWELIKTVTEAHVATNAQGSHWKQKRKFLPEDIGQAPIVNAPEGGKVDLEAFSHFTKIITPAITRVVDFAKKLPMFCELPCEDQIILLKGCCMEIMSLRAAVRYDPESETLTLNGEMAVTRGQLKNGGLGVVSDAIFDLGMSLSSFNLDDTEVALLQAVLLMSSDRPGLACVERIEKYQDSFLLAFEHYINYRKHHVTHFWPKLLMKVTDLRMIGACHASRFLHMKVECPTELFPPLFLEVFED
# Retinoic acid receptor RXR-alpha (Homo sapiens), sequence (P19793 whole entry, looked up): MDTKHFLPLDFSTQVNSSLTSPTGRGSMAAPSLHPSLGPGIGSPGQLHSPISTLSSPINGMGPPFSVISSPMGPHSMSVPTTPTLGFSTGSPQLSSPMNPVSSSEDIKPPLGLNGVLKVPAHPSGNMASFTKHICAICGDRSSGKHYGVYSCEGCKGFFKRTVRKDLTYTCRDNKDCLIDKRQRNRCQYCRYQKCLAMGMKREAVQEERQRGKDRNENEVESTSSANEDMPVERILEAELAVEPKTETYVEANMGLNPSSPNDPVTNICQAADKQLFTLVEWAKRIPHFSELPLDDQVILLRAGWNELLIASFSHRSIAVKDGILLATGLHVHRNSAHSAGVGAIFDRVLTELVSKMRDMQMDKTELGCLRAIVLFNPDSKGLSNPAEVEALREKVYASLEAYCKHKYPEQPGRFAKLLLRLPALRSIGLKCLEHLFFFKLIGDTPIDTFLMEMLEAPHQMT
# Voltage-gated inwardly rectifying potassium channel KCNH2 (Homo sapiens), sequence (Q12809 whole entry, looked up): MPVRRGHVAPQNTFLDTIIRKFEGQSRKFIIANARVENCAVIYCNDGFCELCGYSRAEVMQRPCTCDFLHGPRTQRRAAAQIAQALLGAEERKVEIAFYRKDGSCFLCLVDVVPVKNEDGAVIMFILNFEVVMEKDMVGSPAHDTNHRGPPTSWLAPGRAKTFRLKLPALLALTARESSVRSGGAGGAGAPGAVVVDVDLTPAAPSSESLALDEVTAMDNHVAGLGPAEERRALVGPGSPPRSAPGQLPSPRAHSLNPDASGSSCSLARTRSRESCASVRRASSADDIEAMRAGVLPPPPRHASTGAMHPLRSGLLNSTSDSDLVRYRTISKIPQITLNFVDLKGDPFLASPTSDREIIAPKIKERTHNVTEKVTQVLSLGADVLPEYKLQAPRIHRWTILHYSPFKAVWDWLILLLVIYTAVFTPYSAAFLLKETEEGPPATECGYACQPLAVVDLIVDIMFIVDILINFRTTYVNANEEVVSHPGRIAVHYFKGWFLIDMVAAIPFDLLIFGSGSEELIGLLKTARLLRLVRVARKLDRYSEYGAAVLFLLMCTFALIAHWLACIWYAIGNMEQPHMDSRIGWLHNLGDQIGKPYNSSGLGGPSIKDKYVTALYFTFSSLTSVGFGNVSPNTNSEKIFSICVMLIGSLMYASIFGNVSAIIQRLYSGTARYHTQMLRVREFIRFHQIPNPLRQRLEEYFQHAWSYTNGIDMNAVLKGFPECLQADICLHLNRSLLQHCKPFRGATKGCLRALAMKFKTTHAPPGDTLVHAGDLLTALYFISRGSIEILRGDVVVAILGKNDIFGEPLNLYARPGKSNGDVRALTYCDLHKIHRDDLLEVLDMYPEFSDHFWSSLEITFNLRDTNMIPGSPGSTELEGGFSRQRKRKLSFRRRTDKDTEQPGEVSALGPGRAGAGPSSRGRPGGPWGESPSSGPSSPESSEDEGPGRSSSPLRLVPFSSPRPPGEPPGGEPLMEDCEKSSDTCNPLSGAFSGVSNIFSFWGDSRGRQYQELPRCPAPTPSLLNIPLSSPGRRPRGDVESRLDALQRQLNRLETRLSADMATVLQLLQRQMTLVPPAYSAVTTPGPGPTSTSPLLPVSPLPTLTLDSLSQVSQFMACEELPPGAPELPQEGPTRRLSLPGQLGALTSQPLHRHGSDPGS
# Vitamin D3 receptor (Homo sapiens), sequence (P11473 whole entry, looked up): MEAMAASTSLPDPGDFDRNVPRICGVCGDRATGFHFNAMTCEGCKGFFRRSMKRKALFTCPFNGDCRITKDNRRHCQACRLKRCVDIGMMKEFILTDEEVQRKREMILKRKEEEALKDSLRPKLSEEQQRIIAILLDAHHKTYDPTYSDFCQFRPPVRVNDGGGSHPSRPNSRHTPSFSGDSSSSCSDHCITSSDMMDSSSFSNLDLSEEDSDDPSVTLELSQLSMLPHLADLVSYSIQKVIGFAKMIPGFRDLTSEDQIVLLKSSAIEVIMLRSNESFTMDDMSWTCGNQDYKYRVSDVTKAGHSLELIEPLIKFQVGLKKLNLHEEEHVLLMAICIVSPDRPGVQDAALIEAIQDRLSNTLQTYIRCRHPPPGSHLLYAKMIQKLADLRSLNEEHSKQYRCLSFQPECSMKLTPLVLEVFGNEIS
Compound,Potency [1],Potency [2],outcome [3],max response [4],Potency [5],outcome [6],max response [7],max response [8],activity change % (negative = inhibition) [9],Potency [10]
CS(=O)(=O)c1ccc(C(=O)C2C(=O)CCCC2=O)c([N+](=O)[O-])c1,inactive,inactive,inactive,11.3%,17.8 µM (active),inactive,-0.159%,0.528% (inactive),9.38% (inactive),
Nc1ccc(N=Nc2ccccc2)cc1,inactive,inactive,inactive,-10.7%,inactive,inactive,,,-2.63% (inactive),
Nc1ccc([N+](=O)[O-])cc1,,inactive,inactive,6.91%,inactive,inactive,1.67%,-12.6% (inactive),-27.9% (inactive),inactive
c1cc2ccc3cccc4ccc(c1)c2c34,inactive,inactive,inactive,-6.58% and -8.62%,inactive,inactive,-9.93% and -1.15%,0.282% (inactive) and -8.73% (inactive),8.95% (inactive),
CCCCCCCCCC(CC)c1ccc(S(=O)(=O)O)cc1 (centres undefined),inactive,,,2.78% and -0.585%,inactive,inactive,-9.16% and 3.96%,4.12% (inactive) and -4.98% (inactive),6.11% (inactive) and -12% (inactive),inactive
CN(C)[C@@H]1C(=O)C(C(N)=O)=C(O)[C@@]2(O)C(=O)C3=C(O)c4c(O)cccc4[C@@](C)(O)[C@H]3[C@H](O)[C@@H]12,inactive,,,10.7% and 6.3% and 19.5%,inactive,inactive,16.2% and 7.17% and 21.1%,-9.03% (inactive) and -41.7% (inactive) and -15.3% (inactive),2.86% (inactive) and -5.16% (inactive) and -23.7% (inactive),
Nc1ccc(Sc2ccc(N)cc2)cc1,inactive,inactive,inactive,14.5% and 0.308%,inactive,inactive,1.56% and -5.13%,1.16% (inactive) and 6.78% (inactive),-2.35% (inactive) and -11.2% (inactive),inactive
CO/C=C(/C(=O)OC)c1ccccc1Oc1cc(Oc2ccccc2C#N)ncn1,,inactive,inactive,,,inactive,,,,
C=CC(=O)NCNC(=O)C=C,inactive,inactive,inactive,1.23% and 0.699%,inactive,,-7% and 1.5%,10.7% (inactive) and -13.1% (inactive),-12.9% (inactive) and 1.41% (inactive),
O=S(=O)(O)C(F)(F)C(F)(F)C(F)(F)C(F)(F)F,inactive,inactive,inactive,,,inactive,,,-13.9% (inactive),
COc1ccc(C(c2ccc(OC)cc2)C(Cl)(Cl)Cl)cc1,inactive and 28.2 µM (active),inactive,inactive,,,inactive,-3.69% and 8.92%,-30.1% (inactive) and -25% (inactive),0.506% (inactive) and -1.09% (inactive) and 26% (inactive),
OCCCBr,inactive,inactive,inactive,-10.8%,inactive,inactive,-9.62%,-5.03% (inactive),-1.82% (inactive),inactive
O=C(O)C(Cl)Cl,inactive,,,-16% and 3.52%,inactive,inactive,-11.2% and -3.76%,4.75% (inactive) and -13.6% (inactive),0.759% (inactive) and 14.6% (inactive),inactive
CC(C)(C)C(O)C(Oc1ccc(Cl)cc1)n1cncn1 (centres undefined),inactive,inactive,inactive,,,,-12.3%,-0.566% (inactive),-8.05% (inactive),
CCO/N=C(\CC)C1=C(O)CC(c2c(C)cc(C)cc2C)CC1=O (centres undefined),inactive,inactive,inactive,,,inactive,-8.17%,-5.84% (inactive),5.1% (inactive),
O=[N+]([O-])/N=C1\NCCN1Cc1ccc(Cl)nc1,inactive,inactive,,-17.3%,inactive,inactive,-10.6%,-0.806% (inactive),,
Nc1c(Cl)c(Cl)c(Cl)c(Cl)c1Cl,inactive,inactive,inactive,-5.48%,inactive,,-3.59%,-8.48% (inactive),17.1% (inactive),
COc1nn(CSP(=S)(OC)OC)c(=O)s1,,inactive,inactive,,,inactive,,,,
O=C(O)CCCOc1ccc(Cl)cc1Cl,inactive,,inactive,,,inactive,17.8%,-3.54% (inactive),12.5% (inactive),
CCCCCCCCCCCCCCCC[N+](C)(C)C,inactive,inactive,inactive,,,,-7.98%,-2.56% (inactive),,inactive
CCOP(=O)(NC(C)C)Oc1ccc(SC)c(C)c1 (centres undefined),inactive and 44.7 µM (active),inactive,inactive,8.26%,inactive,,1.81% and -9.53%,-12.2% (inactive) and -3.23% (inactive),,inactive
O=[N+]([O-])c1c(Cl)c(Cl)cc(Cl)c1Cl,15.8 µM (active),inactive,inactive,-2.76%,inactive,inactive,-4.05%,6.87% (inactive),-0.964% (inactive),
O=S(=O)(c1ccc(Cl)cc1)c1ccc(Cl)cc1,,inactive,inactive,-4.56% and -1.98%,inactive,inactive,-9.45% and -15.5% and -9.97%,-23.5% (inactive) and -4.94% (inactive) and -14.2% (inactive),9.09% (inactive) and 5.78% (inactive) and 14.1% (inactive),44.7 µM (active)
CN(C)NC(=O)CCC(=O)O,inactive,inactive,inactive,6.92% and -25.6%,inactive,inactive,-8.59% and -3.29%,-0.551% (inactive) and 8.99% (inactive),-3.38% (inactive),
COCCOCCO,inactive,inactive,inactive,0.722%,inactive,inactive,3.81% and -4.43%,-11.3% (inactive) and -22% (inactive),1.33% (inactive) and -16.2% (inactive),

Compound,Potency [1],Potency [2],outcome [3],max response [4],Potency [5],outcome [6],max response [7],max response [8],activity change % (negative = inhibition) [9],Potency [10]
Cc1cc(O)ccc1Cl,inactive,inactive,inactive,-6.7%,inactive,inactive,3.81%,-4.22% (inactive),1.27% (inactive),inactive
O=[N+]([O-])c1cc([N+](=O)[O-])c2ccccc2c1,inactive,inactive,inactive,-2.69%,inactive,inactive,-9.65%,12.9% (inactive),-11.2% (inactive),
c1ccc2occc2c1,inactive,,,,,,,,-0.0158% (inactive) and 0.269% (inactive),
CCOCCOC(C)=O,inactive,inactive,inactive,-8.15%,inactive,,-4.94%,11% (inactive),9.89% (inactive),inactive
O=[N+]([O-])c1c2ccccc2cc2ccccc12,31.6 µM (active),inactive,inactive,3.63%,inactive,inactive,,,0.364% (inactive),
CC(C)(c1ccc(O)cc1)c1ccc(O)cc1,inactive,,,0.616% and 8.18%,inactive,,,,-3.91% (inactive),
CCCCC(CC)COC(=O)c1ccccc1C(=O)OCC(CC)CCCC (centres undefined),inactive,inactive,inactive,-20.4% and -8.96%,inactive,inactive,-12.5% and -12.9%,9.66% (inactive) and 2.99% (inactive),-25.5% (inactive) and -4.42% (inactive),
Nc1ccc(Cl)cc1N,,inactive,inactive,13.9%,inactive,inactive,11.5% and -1.67%,-1.75% (inactive) and 0.323% (inactive),-20.8% (inactive),39.8 µM (active)
CCCCCCCCc1ccc(O)cc1,inactive,inactive,inactive,-5.76% and -13.1%,inactive,inactive,-5.97%,-17.2% (inactive),,inactive
C1CCC(NC2CCCCC2)CC1,inactive,inactive,inactive,-15% and -1.01% and -0.218%,inactive,inactive,-3.33% and -12% and -7.77%,9.08% (inactive) and 2.51% (inactive) and 3.48% (inactive),-2.7% (inactive) and -4.6% (inactive) and 5.65% (inactive),inactive
Clc1cnc(Oc2ccc(Oc3ncc(Cl)cc3Cl)cc2)c(Cl)c1,inactive,inactive,inactive,,,,-4.82%,-16.8% (inactive),,inactive
O=C(Nc1ccccc1-c1ccc(Cl)cc1)c1cccnc1Cl,,inactive,inactive,,,inactive,-4.9%,-14.2% (inactive),,
C=CCC1=C(C)C(OC(=O)C2C(C=C(C)C)C2(C)C)CC1=O (centres undefined),inactive,inactive,inactive,-5.66%,inactive,inactive,-13.5% and -4.99%,-8.71% (inactive) and -26.3% (inactive),-24.8% (inactive) and -17.8% (inactive),
O=S(=O)(O)C(F)(F)C(F)(F)C(F)(F)C(F)(F)C(F)(F)C(F)(F)C(F)(F)C(F)(F)F,inactive,inactive,inactive,-11.4% and -1.61%,inactive,inactive,-5.97% and -3.14%,-2.01% (inactive) and 4.02% (inactive),-0.756% (inactive),
S=C(NC1CCCCC1)N1CCC(c2cnc[nH]2)CC1,,,,,,,,,,inactive
C[C@]12CCC3C(CC[C@H]4C[C@H](O)CC[C@]34C)C1CC[C@@H]2C(=O)CO (some centres undefined),,,,,,,,,,inactive
Brc1ccccc1-c1ccccc1,,,,,,,,,,28.2 µM (active)
CC(C)NC(C)Cc1ccc(I)cc1 (centres undefined),,,,,,,,,,8.91 µM (active)
ClC1=C(Cl)[C@]2(Cl)[C@@H]3[C@@H]4C[C@@H]([C@H]5O[C@@H]45)[C@@H]3[C@@]1(Cl)C2(Cl)Cl,,inactive,inactive,,,inactive,5.74%,-14.7% (inactive),-14.5% (inactive),
CS(=N)(=O)CC[C@H](N)C(=O)O (some centres undefined),,,,,,,,,,inactive
C[C@]12N[C@H](Cc3ccccc31)c1ccccc12,,,,,,,,,,inactive
Cc1nc(-c2ccc(-c3ccc(C(=O)N4CCc5cc6c(cc54)C4(CCN(C)CC4)CO6)cc3)c(C)c2)no1,,,,,,,,,,7.94 µM (active)
NCc1cc(=O)[nH]o1,,,,,,,,,,inactive
C[C@@H]1O[C@H](C[N+](C)(C)C)C[C@H]1O,,,,,,,,,,inactive
